Laboratory results as given in PubChem BioAssay AID1159580 (chemical genetic matrix, 2015).
In all, about 5,500 compounds went through this assay and about 2,000 (36%) were called active. Another 18% or so got no clear call; they are omitted. Cut-off read from the data, not from the text of the source: active = normalized growth mostly below about 0.91 (no sharp cut-off); inconclusive = no clear call, values can overlap the other calls; inactive = mostly above about 0.92. This is one part of the list.

Test: chemical genetic growth profiling, strain panel (AID 1159580);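 note: tested at 20 µM; growth read once vehicle control cultures reached saturation at 30 °C; 1 = growth at the plate median or of vehicle wells; lower values mean less growth of the strain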
Details: growth OD

Measured: normalized growth

CC(=O)CCCCn1c(=O)c2c(ncn2C)n(C)c1=O
inactive: S. cerevisiae deletion strains, locus YJR066W, strain TOR1, active compounds read low 0.958 | S. cerevisiae deletion strains, locus YJR075W, strain HOC1, active compounds read low 1.01 | S. cerevisiae deletion strains, locus YKL009W, strain mrt4, active compounds read low 0.994 | S. cerevisiae deletion strains, locus YKL068W, active compounds read low 0.997 | S. cerevisiae deletion strains, locus YKL085W, strain MDH1 (second series), active compounds read low 1 | S. cerevisiae deletion strains, locus YKL085W, strain MDH1, active compounds read low 1 | S. cerevisiae deletion strains, locus YKL160W, strain elf1, active compounds read low 1.02 | S. cerevisiae deletion strains, locus YKL190W, strain CNB1, active compounds read low 1.02 | S. cerevisiae deletion strains, locus YKR001C, strain vps1, active compounds read low 1.02 | S. cerevisiae deletion strains, locus YKR026C, strain gcn3, active compounds read low 1.01 | S. cerevisiae deletion strains, locus YKR091W, strain srl3, active compounds read low 1.01 | S. cerevisiae deletion strains, locus YLL001W, strain dnm1, active compounds read low 1.01 | S. cerevisiae deletion strains, locus YLL026W, active compounds read low 1.01 | S. cerevisiae deletion strains, locus YLL041C, strain sdh2, active compounds read low 1.01 | S. cerevisiae deletion strains, locus YLR027C, strain aat2, active compounds read low 1 | S. cerevisiae deletion strains, locus YLR039C, strain RIC1, active compounds read low 1.03 | S. cerevisiae deletion strains, locus YLR058C, strain SHM2, active compounds read low 1.02 | S. cerevisiae deletion strains, locus YLR102C, strain apc9, active compounds read low 0.997 | S. cerevisiae deletion strains, locus YLR113W, strain HOG1, active compounds read low 1 | S. cerevisiae deletion strains, locus YLR221C, strain rsa3, active compounds read low 1.02 | S. cerevisiae deletion strains, locus YLR258W, strain gsy2, active compounds read low 1.01 | S. cerevisiae deletion strains, locus YLR262C, strain YPT6 (second series), active compounds read low 1.01 | S. cerevisiae deletion strains, locus YLR262C, strain YPT6, active compounds read low 1.09 | S. cerevisiae deletion strains, locus YLR268W, strain sec22, active compounds read low 1.01 | S. cerevisiae deletion strains, locus YLR320W, strain mms22, active compounds read low 1.03 | S. cerevisiae deletion strains, locus YLR330W, strain CHS5, active compounds read low 1.01 | S. cerevisiae deletion strains, locus YLR342W, strain FKS1 (second series), active compounds read low 0.979 | S. cerevisiae deletion strains, locus YLR342W, strain FKS1, active compounds read low 1.01 | S. cerevisiae deletion strains, locus YLR357W, strain rsc2, active compounds read low 1.07 | S. cerevisiae deletion strains, locus YLR370C, strain arc18, active compounds read low 1.02 | S. cerevisiae deletion strains, locus YLR371W, strain rom2, active compounds read low 0.993 | S. cerevisiae deletion strains, locus YLR384C, strain iki3, active compounds read low 1.02 | S. cerevisiae deletion strains, locus YLR418C, strain cdc73, active compounds read low 0.982 | S. cerevisiae deletion strains, locus YML016C, strain PPZ1, active compounds read low 1.02 | S. cerevisiae deletion strains, locus YML032C, strain rad52, active compounds read low 0.997 | S. cerevisiae deletion strains, locus YML120C, strain ndi1, active compounds read low 1.02 | S. cerevisiae deletion strains, locus YML124C, strain tub3, active compounds read low 0.996 | S. cerevisiae deletion strains, locus YMR058W, strain fet3, active compounds read low 1.02 | S. cerevisiae deletion strains, locus YMR078C, strain ctf18, active compounds read low 0.996 | S. cerevisiae deletion strains, locus YMR125W, strain sto1, active compounds read low 1.02 | S. cerevisiae deletion strains, locus YMR129W, active compounds read low 1.01 | S. cerevisiae deletion strains, locus YMR205C, strain PFK2, active compounds read low 1.04 | S. cerevisiae deletion strains, locus YMR223W, strain ubp8, active compounds read low 0.975 | S. cerevisiae deletion strains, locus YMR231W, strain pep5, active compounds read low 1.02 | S. cerevisiae deletion strains, locus YMR307W, strain GAS1, active compounds read low 0.995 | S. cerevisiae deletion strains, locus YNL067W, strain RPL9B, active compounds read low 1.04 | S. cerevisiae deletion strains, locus YNL071W, strain lat1, active compounds read low 1.01 | S. cerevisiae deletion strains, locus YNL128W, strain TEP1, active compounds read low 0.998 | S. cerevisiae deletion strains, locus YNL175C, strain NOP13, active compounds read low 1.02 | S. cerevisiae deletion strains, locus YNL183C, strain NPR1, active compounds read low 0.924 | S. cerevisiae deletion strains, locus YNL197C, strain WHI3, active compounds read low 1.01 | S. cerevisiae deletion strains, locus YNL209W, strain ssb2, active compounds read low 1.01 | S. cerevisiae deletion strains, locus YNL224C, strain SQS1, active compounds read low 1 | S. cerevisiae deletion strains, locus YNL233W, strain BNI4, active compounds read low 1.02 | S. cerevisiae deletion strains, locus YNL248C, strain rpa49, active compounds read low 1.01 | S. cerevisiae deletion strains, locus YNL250W, strain rad50, active compounds read low 1.02 | S. cerevisiae deletion strains, locus YNL271C, strain bni1, active compounds read low 1 | S. cerevisiae deletion strains, locus YNL298W, strain CLA4, active compounds read low 1 | S. cerevisiae deletion strains, locus YNL307C, strain MCK1, active compounds read low 0.99 | S. cerevisiae deletion strains, locus YNL322C, strain KRE1 (second series), active compounds read low 1.02 | S. cerevisiae deletion strains, locus YNL322C, strain KRE1, active compounds read low 1.01 | S. cerevisiae deletion strains, locus YNR049C, strain mso1, active compounds read low 1.01 | S. cerevisiae deletion strains, locus YNR052C, strain pop2, active compounds read low 1.01 | S. cerevisiae deletion strains, locus YOL006C, strain TOP1, active compounds read low 1.08 | S. cerevisiae deletion strains, locus YOL012C, strain htz1 1.51 | S. cerevisiae deletion strains, locus YOL147C, strain pex11, active compounds read low 1 | S. cerevisiae deletion strains, locus YOR001W, strain rrp6, active compounds read low 1.04 | S. cerevisiae deletion strains, locus YOR061W, strain CKA2, active compounds read low 1.02 | S. cerevisiae deletion strains, locus YOR069W, strain VPS5, active compounds read low 1.01 | S. cerevisiae deletion strains, locus YOR070C, strain gyp1, active compounds read low 1.01 | S. cerevisiae deletion strains, locus YOR080W, strain dia2, active compounds read low 1.02 | S. cerevisiae deletion strains, locus YOR083W, strain WHI5 (second series), active compounds read low 1.05 | S. cerevisiae deletion strains, locus YOR083W, strain WHI5, active compounds read low 1 | S. cerevisiae deletion strains, locus YOR106W, strain vam3, active compounds read low 1.02 | S. cerevisiae deletion strains, locus YOR136W, strain idh2, active compounds read low 0.996 | S. cerevisiae deletion strains, locus YOR144C, strain elg1, active compounds read low 0.99 | S. cerevisiae deletion strains, locus YOR184W, strain ser1, active compounds read low 0.999 | S. cerevisiae deletion strains, locus YOR231W, strain MKK1, active compounds read low 0.977 | S. cerevisiae deletion strains, locus YOR265W, strain rbl2, active compounds read low 1.01 | S. cerevisiae deletion strains, locus YOR270C, strain vph1, active compounds read low 1.04 | S. cerevisiae deletion strains, locus YOR290C, strain snf2, active compounds read low 1 | S. cerevisiae deletion strains, locus YOR316C, strain cot1, active compounds read low 0.999 | S. cerevisiae deletion strains, locus YPL051W, strain arl3, active compounds read low 1.01 | S. cerevisiae deletion strains, locus YPL055C, strain LGE1, active compounds read low 1.04 | S. cerevisiae deletion strains, locus YPL078C, strain atp4, active compounds read low 1.01 | S. cerevisiae deletion strains, locus YPL106C, strain sse1, active compounds read low 1.03 | S. cerevisiae deletion strains, locus YPL240C, strain hsp82, active compounds read low 1.01 | S. cerevisiae deletion strains, locus YPL241C, strain CIN2, active compounds read low 1.01 | S. cerevisiae deletion strains, locus YPL256C, strain CLN2, active compounds read low 0.958 | S. cerevisiae deletion strains, locus YPR119W, strain clb2, active compounds read low 0.993 | S. cerevisiae deletion strains, locus YPR141C, strain kar3, active compounds read low 0.991 | S. cerevisiae deletion strains, locus YPR163C, strain tif3, active compounds read low 1 | S. cerevisiae deletion strains, locus YPR167C, strain met16, active compounds read low 0.997 | S. cerevisiae deletion strains, strain wtn01, active compounds read low 1 | S. cerevisiae strains, strain wild type, active compounds read low 1.02
